# This excerpt belongs to a sample that is enriched for hits.
# DT40 TDP1 no CPT: qHTS for Inhibitors of human tyrosyl-DNA phosphodiesterase 1 (TDP1): qHTS in cells in absence of CPT. Potency, µM (series often up to 46.2 µM), for inactives: at the highest dose activity change, negative = growth inhibition, most hits filed as inhibitors. AID 686978, 2013. DT40 Tdp1-/- hTDP1 cells, no CPT, ATP luminescence, 48 h. 15% of 420,000 active; note: potency is the fitted concentration of half-maximal effect; nearly all actives have a fitted effect of over 55% in size
#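 Growth kinetics read by CellTiter-Glo luminescence after ≥48 hr at 37 °C. Cells: DT40 Tdp1-/- stably carrying human TDP1, 400 per well, compound exposure in the absence of CPT (DMSO vehicle).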
# TDP1 cell CPT: growth inhibition of DT40 Tdp1-/-;hTDP1 cells with camptothecin (screen for TDP1 inhibitors); chicken DT40 Tdp1-/-;hTDP1 cells + 20 nM CPT, ATP luminescence, 48 h; Potency, µM (titrated, usually from 46.2 µM), for the others: at the highest dose activity change, negative = growth inhibition, most hits filed as inhibitors; 12% of 420,000 active; note: potency is the fitted concentration of half-maximal effect; nearly all actives have a fitted effect of over 55% in size
#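 Chicken DT40 Tdp1-/- cells complemented with human TDP1, 400 cells/well, exposed to compounds plus 20 nM camptothecin for at least 48 h at 37 C; viability read as ATP content by CellTiter-Glo luminescence.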
# HT1080 IDH1KD tx: HT-1080 IDH1 knockdown cell toxicity (counter line). AID 686971. HT-1080 IDH1 knockdown viability, ATP luminescence, 48 h. 2% of 360,000 active. Potency, µM (highest dose often 46.1 µM), without a hit: top-dose activity, negative = toxicity, hits mostly cytotoxic;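 note: potency is the fitted concentration of half-maximal effect; 0% = DMSO wells and -100% = cell-free medium wells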
#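 Using the IDH1-knockdown HT-1080 line run in the same batch and compound series as the NT line, viability after 48 h at 37 °C was determined by CellTiter-Glo luminescence and expressed as % activity.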
# ALOX12 inh: blocks human arachidonate 12S-lipoxygenase. P18054. purified 12hLO, xylenol orange hydroperoxide absorbance. Potency, µM (top dose mostly 108 µM), for the others: at the top dose activity change, negative = inhibition, actives largely listed as inhibitors. 1.1% of 580,000 active; note: potency is the fitted concentration of half-maximal effect
# Target sequence (P18054 whole entry, looked up): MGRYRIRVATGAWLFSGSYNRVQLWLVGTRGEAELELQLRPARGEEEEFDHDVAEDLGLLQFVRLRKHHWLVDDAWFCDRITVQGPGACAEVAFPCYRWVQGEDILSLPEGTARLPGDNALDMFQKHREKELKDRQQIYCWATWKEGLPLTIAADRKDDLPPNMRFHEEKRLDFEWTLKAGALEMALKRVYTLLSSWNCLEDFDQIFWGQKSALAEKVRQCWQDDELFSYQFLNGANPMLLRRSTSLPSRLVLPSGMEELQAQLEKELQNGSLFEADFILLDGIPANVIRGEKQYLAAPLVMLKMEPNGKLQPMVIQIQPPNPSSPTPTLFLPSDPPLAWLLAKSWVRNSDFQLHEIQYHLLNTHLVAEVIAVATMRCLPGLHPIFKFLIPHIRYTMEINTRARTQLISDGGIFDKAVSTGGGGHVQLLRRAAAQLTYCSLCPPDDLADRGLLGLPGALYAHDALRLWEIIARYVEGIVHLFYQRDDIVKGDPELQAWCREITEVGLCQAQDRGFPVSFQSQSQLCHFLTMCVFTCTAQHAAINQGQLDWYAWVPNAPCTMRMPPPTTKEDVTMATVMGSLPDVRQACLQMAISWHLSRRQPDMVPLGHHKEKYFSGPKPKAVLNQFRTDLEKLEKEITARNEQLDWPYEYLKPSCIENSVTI
#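 Purified human 12hLO at 150 nM in 25 mM Hepes, 0.01% Triton X-100, pH 7.0, preincubated 15 min at room temperature with compound. Reaction started with 40 uM arachidonic acid, 30 min at room temperature. Hydroperoxide measured by Fe-xylenol orange, 573/405 nm absorbance ratio.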
# HT1080-NT tox: kills 2HG-producing HT-1080-NT fibrosarcoma cells | HT-1080-NT fibrosarcoma viability, CellTiter-Glo ATP luminescence, 48 h | Potency, µM (highest dose often 46.1 µM), for the others: top-dose activity, negative = less viability, usual class: cytotoxic | 1.6% of 360,000 active | AID 686970;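 note: NT is the 2HG producing partner of a matched IDH1 knockdown line; potency is the fitted concentration of half-maximal effect; 0% = DMSO-treated cells and -100% = media-only wells without cells; nearly all actives have a fitted effect of over 55% in size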
#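 Compounds were tested in concentration-response format on HT-1080-NT cells for 48 hours at 37 degrees C. Cell viability came from CellTiter-Glo luminescence; curves were classified by r2, response magnitude and activity.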
# IL-1B inflam inh: inflammasome signaling inhibition, IL-1 beta readout | THP-1 LPS/ATP IL-1B secretion, AlphaLISA, 16 h; hits give low values | activity change, % at 57.5 µM | 4.7% of 360,000 active | AID 743279; in the data active = activity change below about -50%; inconclusive = mostly about -30% to -49%
#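 THP-1 cells pretreated 1 hr with compounds (up to 57.5 uM final), then stimulated with LPS (250 ng/mL final) plus ATP (1.25 mM final); secreted IL-1B measured by AlphaLISA after 16 hr, decreased signal indicating inhibition.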
# An asterisk follows results filed as active; ? = inconclusive; . = no result given; ! = not confirmed by another sample; [ ] = another dose, or the depositor's remark. Unless noted, calls come from the whole dose curve; as a rule, active = well fitted curve in the direction sought with a large enough effect; inconclusive = small, poorly fitted or top-dose-only effect, or another doubt; inactive = no such curve, though single readings can be large; an effect the other way counts as inactive or inconclusive. Unless noted, % is set by controls: 0 for no effect and ±100 for the full control effect.
SMILES,DT40 TDP1 no CPT,TDP1 cell CPT,HT1080 IDH1KD tx,ALOX12 inh,HT1080-NT tox,IL-1B inflam inh
Cc1ccccc1-c1noc(CSc2nnc(C3CC3)n2-c2ccccc2)n1,.,.,.,-20%,.,.
Cc1nc(C)c(CC(=O)NC2CC(c3cc(=O)[nH]cn3)C2)s1 (centres undefined),.,.,.,0%,.,.
CNS(=O)(=O)c1ccc(CN2CC3(CCNCC3)CC2C(=O)O)cc1 (centres undefined),.,.,.,25%,.,.
COCCn1nnnc1CN(Cc1ccco1)Cc1cc2cc3c(cc2[nH]c1=O)OCO3,-19%,?,-24%,0%,-2%,-11
CCCN1CCN(CCCNC(=O)c2ccc3nc(N4CCC(C)CC4)sc3c2)CC1,?,-20%,-25%,5%,-9%,-8
CN1CCN(C(=O)c2ccc3c(c2)N(Cc2cccc(Cl)c2)C(=O)c2ccccc2S3=O)CC1 (centres undefined),-13%,-4%,0%,12%[57.4 µM],3%,-3
CCN1c2cc(C(=O)Nc3ccc(Cl)c(F)c3)ccc2C(=O)N2CCCCC21 (centres undefined),.,.,.,18%,.,.
COc1ccc(CNC(=O)C2CCN(C(=O)c3sccc3-n3cccc3)CC2)cc1,9%,-3%,3%,4%,-10%,?
O=S(=O)(NCCc1cn2ccccc2n1)c1cccc(Cl)c1,.,.,.,3%,.,.
CCC(=O)N1CCC(C(=O)Nc2ccc(S(=O)(=O)N3CCCC3)cc2)CC1,.,.,.,1%,.,.
Cc1ccc(C)c(NC(=O)Cn2c(=O)n(CCC(=O)NCc3ccc4c(c3)OCO4)c(=O)c3ccccc32)c1,-14%,-17%,.,-2%,.,.
COc1ccc(C2(C(=O)c3ccccc3)C(=O)c3ccccc3C2=O)cc1,-15%,?,-8%,.,8%,12
Cc1cc(C)c(C)c(S(=O)(=O)N2CCNCC2)c1C,-28%,-13%,-15%,12%,-21%,0
CNC(=S)N/N=C/C1=CCC2CC1C2(C)C (centres undefined),?,7.3µM*,-10%,?,-22%,33
CCCc1c(-c2ccc(Cl)cc2)ncn1Cc1cccc(-c2ccccc2)c1,3.3µM*,5.2µM*,?,5µM*,?,3
O=C(CCCCCN1C(=O)c2cccc3cccc(c23)C1=O)NO,.,.,.,3.5µM*,.,.
COc1cc(/C=C/c2nc(C#N)c(NCCCn3ccnc3)o2)cc(OC)c1OC,.,.,.,18%,.,.
C=C(C)CSc1cc(C)c(C#N)c2nc3ccccc3n12,9.2µM*,21µM*,-5%,?,-8%,-21
CCN1CCN(c2ccc(S(=O)(=O)N3CCCCC3)cc2NC(=O)c2ccc(C)c(C)c2)CC1,23µM*,?,-21%,191%,-28%,-10
Cc1ccc(S(=O)(=O)N2CCCCC2)cc1NC(=O)c1cncc(Br)c1,?,?,-25%,2%,0%,-3
COc1ccc(NC(=O)c2cc(-c3ccccc3OC)on2)cc1,2.8µM*,2.8µM*,6.3µM*,10%,4.5µM*,23
CCOC(=O)c1cc(-c2ccc(C)cc2)n(CC(=O)Nc2ccc(OC)cc2OC)c1C,?,23µM*,.,-3%,.,.
Cc1cccc(/C=C/c2onc(C)c2S(=O)(=O)N2CCC(C(=O)N3CCCCCC3)CC2)c1,23µM*,?,-3%,-19%,-7%,?
Cc1ccc(S(=O)(=O)c2nc(-c3ccco3)oc2SC(C)C)cc1,?,?,0%,32µM*!,-4%,-24
CC(C)N1CCC(O)(c2csc(CN3CCOCC3)n2)CC1,.,.,.,0%[176 µM],.,.
SMILES,DT40 TDP1 no CPT,TDP1 cell CPT,HT1080 IDH1KD tx,ALOX12 inh,HT1080-NT tox,IL-1B inflam inh
CS(=O)(=O)Nc1ccc(/C=C/C(=O)O)cc1,.,.,.,-2%,.,.
COC(=O)c1ccc2nc(-c3ccc(Cl)cc3)c(CC3CCCCC3)n2c1,4.1µM*,8.2µM*,13%,-27%,11%,53
Cc1ccc(/C=N/NC(=O)c2cccc(Br)c2)s1,.,.,.,-4%,.,.
O=[N+]([O-])c1ccc(/C=N/Nc2nc(N3CCCCC3)nc(N3CCCCC3)n2)o1,18µM*,?,2%,-16%,-9%,-26
COc1cccc(-c2onc3ccc(C4(C)OCCO4)cc23)c1,?,?,-4%,-8%,0%,-87*
COc1ccc(N(CC(=O)NCc2ccccc2)S(=O)(=O)c2c(C)n[nH]c2C)cc1,-3%,21µM*,1%,-1%,15%,-26
COc1cccc(/C=N/NC(=O)c2nc(-c3ccccc3)cc(-c3ccccc3)n2)c1O,9.2µM*,12µM*,?,-17%,?,11
COCCn1c(C)cc(C(=O)C(=O)Nc2nnc(CSCc3cccc(C)c3)s2)c1C,.,.,.,3%,.,.
CCOC(=O)c1c(Nc2ccc(OC)cc2)n[nH]c1C,.,.,.,3%,.,.
O=C(CCN1C(=O)c2ccccc2S1(=O)=O)Nc1cccc(C(=O)O)c1,.,.,.,13%,.,.
COC(=O)c1cc([N+](=O)[O-])c(-n2cncn2)c([N+](=O)[O-])c1,5.8µM*,5.8µM*,-3%,-20%,3%,-14
COc1ccc(-c2nc(CCNC(=O)c3cccs3)cs2)cc1OC,21µM*,?,.,-8%,.,.
CC(=O)c1ccc(S(=O)(=O)NC2CC(=O)N(c3ccc(Cl)cc3)C2)cc1 (centres undefined),13µM*,?,0%,-14%,-7%,7
Cc1ccc(CS(=O)(=O)c2ncc(Cl)c(C(=O)Nc3ccc(OC(F)F)cc3)n2)cc1,3.7µM*,3.7µM*,?,15%,16µM*,-103*
O=C(Nc1ccc(F)cc1)Nc1ccc2c(c1)OCO2,?,9.2µM*,-7%,-15%,-9%,-21
COc1cc2nc(N(CCCN(C)C)C(=O)c3ccc(S(=O)(=O)N(C)C4CCCCC4)cc3)sc2cc1OC,16µM*,?,7%,-23%,3%,-79*
C[n+]1cccc2c(Br)ccc([O-])c21,-26%,9%,0%,16%,-2%,-3
CCOc1ccc(C2(c3cccc(F)c3)CCCCC2)cc1,.,.,.,18%,.,.
Cc1ccc(O)c(C(=O)c2cnc3c(c2)c(-c2ccc(F)cc2)c(C#N)c(=O)n3C)c1,21µM*,18µM*,-1%,-1%,-8%,-28
O=C(N/N=C/c1cc(Br)ccc1O)C(c1ccncc1)N1CCOCC1 (centres undefined),8.2µM*,4.1µM*,?,-6%,-18%,90
COc1ccccc1C(=O)N1CCC2(CC1)NC(=O)N(c1cccc(F)c1)N2,.,.,.,2.5µM*,.,.
